Only a selection was taken, and hits are over-represented in it overall.
Shiga toxin inh – blocks Shiga toxin action in Vero cells; Vero cells, Shiga toxin protein synthesis inhibition reporter; inhibition, % at 38.7 µM; 290,000 tested, 9.2% active; in the data active = inhibition mostly above about 28%, no sharp cut-off; inactive = mostly below about 43%; note: 0% is about no effect
LmPK inh – inhibitors of Leishmania mexicana pyruvate kinase; Q27686; purified LmPK, Kinase-Glo ATP luminescence, 1 h; Potency, µM (series often up to 57.5 µM), inactives show top-dose activity change, negative = inhibition, actives largely listed as inhibitors; 290,000 tested, 0.37% active; AID 1721; active = well fitted curve in the direction sought with a large enough effect; inconclusive = small, poorly fitted or top-dose-only effect, or another doubt; inactive = no such curve, though single readings can be large; an effect the other way counts as inactive or inconclusive; note: potency is the fitted concentration of half-maximal effect; % is set by controls: 0 for no effect and ±100 for the full control effect
Target sequence (Q27686 whole entry, looked up): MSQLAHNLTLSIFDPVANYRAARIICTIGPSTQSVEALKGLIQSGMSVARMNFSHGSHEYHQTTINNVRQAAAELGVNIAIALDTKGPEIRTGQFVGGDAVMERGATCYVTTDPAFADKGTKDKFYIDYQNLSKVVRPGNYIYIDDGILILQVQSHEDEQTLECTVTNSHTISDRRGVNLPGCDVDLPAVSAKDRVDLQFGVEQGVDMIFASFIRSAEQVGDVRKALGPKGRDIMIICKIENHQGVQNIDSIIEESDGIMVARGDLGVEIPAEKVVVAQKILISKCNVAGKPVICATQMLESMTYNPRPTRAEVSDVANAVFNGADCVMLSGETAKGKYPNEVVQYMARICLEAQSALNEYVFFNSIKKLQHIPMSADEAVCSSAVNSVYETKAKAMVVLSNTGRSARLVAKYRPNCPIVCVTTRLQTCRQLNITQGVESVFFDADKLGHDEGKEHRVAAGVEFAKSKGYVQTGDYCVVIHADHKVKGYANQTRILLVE
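Purified LmPK (0.1 nM) with 0.5 mM PEP and 0.1 mM ADP in imidazole buffer pH 7.2 with MgCl2/KCl, 1 h at room temperature. ATP formed was read by luciferase luminescence and normalized to no-enzyme and uninhibited controls.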
Cycloheximide cs – counter-screen hit for Shiga toxin inhibitors, cycloheximide; 300,000 tested, 12% active; cell reporter, cycloheximide protein synthesis inhibition counterscreen; max response, %; AID 2314; in the data active = max response mostly above about 13%, no sharp cut-off; inactive = mostly below about 14%; note: read at 38.3 µM for the half of the compounds with a filed dose; 0% is about no effect
SARS PLP yeast – SARS-CoV PLP inhibition in yeast; S. cerevisiae expressing SARS-CoV PLpro, growth rescue; 330,000 tested, 0.19% active; Potency, µM (series often up to 32.9 µM), inactives show at the top dose activity, positive = growth rescue, most hits filed as activators; note: potency is the fitted concentration of half-maximal effect; 0% is about no effect; nearly all actives have a fitted effect of over 55% in size
Tb PYK inh – blocks Trypanosoma brucei pyruvate kinase. Potency, µM (titrated, usually from 76.8 µM), without a hit: at the top dose activity, negative = inhibition, actives largely listed as inhibitors. AID 624173. TbPYK enzyme, Kinase-Glo Plus ATP luminescence, 45 min. 410,000 tested, 0.12% active. Q57TT1; active = well fitted curve in the direction sought with a large enough effect; inconclusive = small, poorly fitted or top-dose-only effect, or another doubt; inactive = no such curve, though single readings can be large; an effect the other way counts as inactive or inconclusive; note: potency is the fitted concentration of half-maximal effect; % is set by controls: 0 for no effect and ±100 for the full control effect; nearly all actives have a fitted effect of over 50% in size
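Luminescence from Kinase-Glo Plus, added after a 45-minute room-temperature reaction, served as the end-point read-out. The enzyme and substrate were preincubated with compound before ADP (130 uM final) initiated turnover. Concentration-effect curves came from normalized qHTS data.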
NS1 inh – influenza NS1 inhibition. Potency, µM (highest dose often 46.1 µM), for inactives: top-dose activity, positive = more growth. 270,000 tested, 0.4% active. AID 2326; note: potency is the fitted concentration of half-maximal effect; actives are rising curves; nearly all actives have a fitted effect of over 50% in size
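OD600 was taken as the measure of yeast growth restored by compound in an NS1-expressing S. cerevisiae strain. Cells had been washed out of glucose medium and diluted 1:100 into galactose -URA medium, pH 6.0.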
Active calls of the source: *; ? = inconclusive; nt = no result given. Unless noted, calls come from the whole dose curve.

SMILES	Shiga toxin inh	LmPK inh	Cycloheximide cs	SARS PLP yeast	Tb PYK inh	NS1 inh
Cc1oc(-c2ccc(Cl)cc2)cc1C(=O)/C(C#N)=C/Nc1ccccc1	28	4%	5	0%	1%	2%
COc1ccc2cc3cc(C(=O)NCC4COc5ccccc5O4)oc3nc2c1 (configuration not stated)	36	6%	40*	-1%	1%	-36%
COc1ccc(NC(=S)N2CCC(C(=O)c3ccc(C)cc3)CC2)cc1	-1	1%	8.9*	15%	-14%	-17%
Cc1ccc(C)c(C(=O)N2CCC(c3nc4c(nnn4Cc4ccccc4)c(=O)[nH]3)CC2)c1	nt	nt	nt	nt	-2%	nt
CCCc1c(C(=O)N2CCN(c3ccccc3OC)CC2)cnn1-c1ccccc1	20	3%	0	-2%	1%	-6%
COc1cc(OC)cc(C(=O)Nc2ccc(Cn3ccnc3)cc2)c1	25	0%	15*	0%	5%	9%
COc1cccc(C2NC(=O)CCC2[N+](=O)[O-])c1 (configuration not stated)	18	3%	-4	1%	-1%	6%
O=C(Cc1ccccc1)N/N=C/C=C/c1cccc([N+](=O)[O-])c1	8	3%	-3	-1%	5%	-14%
CN(C)S(=O)(=O)c1ccc(NC(=O)/C=C/c2ccccc2Cl)cc1	2	-1%	1	9%	-20%	11%
CN(C)c1cccc(CNC(=O)c2ccc3sc([C@@H]4O[C@H](CO)[C@H](O)[C@H](O)[C@H]4O)nc3c2)c1	nt	nt	nt	nt	5%	nt
Cc1cc(NC2CCCC2)n2nc(C)c(-c3ccccc3)c2n1	38	5%	29*	-9%	-18%	-10%
CC1Cc2[nH]c(=S)[nH]c(=O)c2C(c2ccc(F)cc2)O1 (configuration not stated)	nt	nt	nt	nt	-15%	nt
CCn1c(SCC(=O)NC2CCCCC2)nnc1C(C)NC(=O)c1ccccc1F (configuration not stated)	-4	-5%	-2	0%	-13%	6%
Cc1nnc(SCC(=O)N2N=C(c3ccc(Cl)cc3)CC2c2ccco2)[nH]c1=O (configuration not stated)	46	0%	18*	3%	-9%	nt
O=C(NN=C1CCCC1)c1ccc(Br)cc1	-2	-4%	-1	-3%	2%	-5%
COc1ccccc1NC(=O)/C=C/c1ccc2c(c1)OCO2	85*	-5%	31*	-3%	-4%	nt
O=C(CCN1CCCCC1=O)NC1CCCc2c1cnn2-c1ccccc1F (configuration not stated)	-15	8%	1	2%	-4%	-12%
CCCCC[C@@H](C)N1C[C@H](COCc2ccccc2)Oc2cc(N3CC[C@H](N(C)C)C3)ccc2S1(=O)=O	nt	nt	nt	nt	-5%	nt
O=C(CNc1cccc2ccccc12)c1ccc([N+](=O)[O-])cc1	-3	-5%	-3	9%	-9%	18%
Cc1ccc(C(=O)N/N=C/C=C/c2ccccc2)o1	119*	-10%	22	-2%	-2%	nt
c1ccc(CC(Nc2ccccn2)c2ccccc2)cc1 (configuration not stated)	15	-8%	18*	7%	5%	nt
CCOc1ccc(CNC(=O)c2ccc(NC(=O)C3=CSCCO3)cc2)cc1	20	1%	34*	-2%	-5%	3%
O=C(Nc1ccc(Oc2cccc3ccccc23)cc1)c1ccco1	44	8%	29*	-39%	0%	-150%
COc1cccc(C=Nc2ccc(C)c(F)c2)c1O	9	-28%	-2	-2%	-2%	5%
Nc1c(C(=O)Nc2ccc3c(c2)OCCO3)nnn1Cc1ccc(Cl)cc1	nt	nt	nt	2%	4%	nt
SMILES	Shiga toxin inh	LmPK inh	Cycloheximide cs	SARS PLP yeast	Tb PYK inh	NS1 inh
CC1CCCN(c2nc(NCc3ccco3)nc(N)c2[N+](=O)[O-])C1 (configuration not stated)	0	6%	3	-20%	2%	-13%
Cc1cccc(OCCn2c(=O)sc3ccccc32)c1	79*	-4%	36*	-3%	-1%	-18%
Cc1nc2c(s1)sc1ccccc12	86	-11%	19*	2%	2%	-8%
C=CCC1(CC=C)CCCN1C(=O)c1cc(COc2cncc(Cl)c2)on1	35*	-3%	36*	-1%	nt	-43%
CC(C)C1Cc2c(sc(NC(=S)NC(=O)c3ccccc3)c2C#N)CO1 (configuration not stated)	-7	-2%	-4	8%	1%	12%
COc1cccc(N2CCN(c3c4c(nc5nncn35)CCC4)CC2)c1	nt	nt	nt	nt	-5%	nt
COc1ccc(C(=O)NC(=S)NCc2ccco2)cc1	44*	6%	22*	13%	-4%	2%
COc1ccc(NC(=O)Cc2c(F)cccc2Cl)cc1	62*	0%	31*	0%	-17%	3%
C[C@@H]1CN([C@@H](C)CO)C(=O)c2cc(Br)cnc2O[C@@H]1CN(C)Cc1ccc(Oc2ccccc2)cc1	nt	nt	nt	nt	-6%	nt
Cc1ccc(C2/C(=C(\O)c3ccc4c(c3)OCCO4)C(=O)C(=O)N2CCCN(C)C)o1 (configuration not stated)	28	5%	19*	-3%	nt	2%
Cc1cc(NC(=O)c2ccccc2)no1	73*	1%	51*	-1%	0%	-3%
O=[N+]([O-])c1ccc(CSc2ccccn2)cc1	48	0%	39*	1%	11%	2%
Cc1c(C)c2ccc(O[C@@H]3O[C@H](CO)[C@H](O)[C@H](O)[C@H]3O)c(C)c2oc1=O	6	-1%	6	-2%	-5%	1%
COc1cc2c(cc1NC(=O)COc1ccccc1OC)oc1ccccc12	36	4%	5	-2%	?	1%
CCOC(=O)c1cnc2c(ccc3ccccc32)c1NCCN(C)C	28	10%	10	-7%	-2%	-15%
O=C(NC(=S)Nc1ccc(N2CCOCC2)cc1)c1cccs1	73*	6%	41*	0%	0%	3%
Cc1ccc(Nc2nc(N)nc(CC#N)n2)cc1	46*	-2%	35*	4%	4%	?
O=C(NC1CCN(C(=S)Nc2ccc(F)cc2)CC1)c1ccco1	21	-3%	-4	10%	-3%	17%
Cc1cc(C(=O)Nc2ccc(OCc3ccccc3)cc2)c(C)o1	81*	7.9µM*	24*	-2%	-20%	-5%
O=C1/C(=C/c2ccccc2[N+](=O)[O-])COc2ccccc21	155*	-2%	76*	-3%	-5%	-68%
O=[N+]([O-])c1ccccc1COc1ccc(Cl)c2cccnc12	62*	-16%	23*	0%	-4%	-1%
O=C(/C=C/c1ccc(Cl)cc1Cl)c1nc2ccccc2[nH]1	30	1%	-4	1%	-5%	-20%
CC(=O)c1cccc(NC(=S)NC(=O)c2ccccc2C)c1	-17	8%	-3	0%	2%	2%
O=C(Nc1cccc(-c2nn[nH]n2)c1)c1ccc(Cl)s1	-8	8%	-1	7%	0%	9%
CCOc1ccc2nc(-c3cc(NC(C)=O)ccc3O)sc2c1	51	11%	35*	0%	0%	3%

Bioassay records as filed in PubChem.
